MCL1 BIM primary – inhibitors of human MCL1 binding to BIM-BH3 peptide; Q07820; GST-MCL1 / FITC-Bim-BH3 fluorescence polarization; inhibition, % at 10.9 µM; hit rate 0.68% among 320,000; AID 2057;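 active = inhibition above the mean inhibition of all tested compounds plus 3 SD, set per campaign, cut at about 40% in these data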;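 also: 0% = DMSO wells and 100% = unlabeled Bim-BH3 peptide control; higher means more loss of mP so more displacement of Bim peptide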
Bcl-xL primary – Bcl-xL (human) inhibition. AID 2129. GST-Bcl-xL / FITC-Bim BH3 peptide fluorescence polarization. inhibition, % at 10.9 µM. hit rate 0.7% among 320,000. Q07817;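 active = inhibition above the mean of all tested compounds plus 3 SD, cutoff set per campaign, cut at about 30% in these data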;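 also: 0% = DMSO wells and 100% = unlabeled Bim-BH3 peptide competitor; inhibitors lower millipolarization by displacing the labeled peptide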
GLD-1 TGE inh – GLD-1-TGE RNA interaction inhibition (C. elegans) | purified GLD-1 + fluorescein TGE RNA, fluorescence polarization | Q17339 | inhibition, % at 5.96 µM | hit rate 0.44% among 320,000;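 active = percent inhibition above a per-plate cutoff, the plate mean of test compounds plus 3 SD, cut at about 30% in these data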;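 also: 0% = DMSO wells with GLD-1 and probe and 100% = wells lacking GLD-1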
EBV gp42 inh – inhibitors of Epstein-Barr virus glycoprotein 42; Q1HVG2; Fluorescence polarization binding assay, mP read-out; inhibition, % (tested at 21.74 µM); hit rate 0.42% among 220,000; AID 1085; in the data active = inhibition above about 50%
Target sequence (Q1HVG2 whole entry, looked up): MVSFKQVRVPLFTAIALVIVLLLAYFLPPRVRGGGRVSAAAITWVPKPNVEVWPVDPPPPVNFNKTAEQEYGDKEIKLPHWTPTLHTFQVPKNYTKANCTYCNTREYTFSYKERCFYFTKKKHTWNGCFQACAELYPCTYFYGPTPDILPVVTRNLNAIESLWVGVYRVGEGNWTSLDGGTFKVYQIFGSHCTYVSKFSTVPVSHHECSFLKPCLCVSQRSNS
MEX-5 binding – C. elegans MEX-5 TCR-2 RNA binding activity. MEX-5/FITC-TCR2 RNA binding, fluorescence polarization; stronger effect = lower value. activity score (negative = inhibition of binding), % at 10 µM. hit rate 0.38% among 300,000;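 active = inhibition past about -25% in most replicates, and total fluorescence under double the plate's negative control median, limit read from the data; inconclusive = replicates evenly split on the limit, or fluorescence at least double controls; inactive = too little inhibition in most replicates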;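 also: 0% = DMSO and -100% = 5 µM competing unlabeled TCR2 RNA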
Target sequence (Q9XUB2 whole entry, looked up): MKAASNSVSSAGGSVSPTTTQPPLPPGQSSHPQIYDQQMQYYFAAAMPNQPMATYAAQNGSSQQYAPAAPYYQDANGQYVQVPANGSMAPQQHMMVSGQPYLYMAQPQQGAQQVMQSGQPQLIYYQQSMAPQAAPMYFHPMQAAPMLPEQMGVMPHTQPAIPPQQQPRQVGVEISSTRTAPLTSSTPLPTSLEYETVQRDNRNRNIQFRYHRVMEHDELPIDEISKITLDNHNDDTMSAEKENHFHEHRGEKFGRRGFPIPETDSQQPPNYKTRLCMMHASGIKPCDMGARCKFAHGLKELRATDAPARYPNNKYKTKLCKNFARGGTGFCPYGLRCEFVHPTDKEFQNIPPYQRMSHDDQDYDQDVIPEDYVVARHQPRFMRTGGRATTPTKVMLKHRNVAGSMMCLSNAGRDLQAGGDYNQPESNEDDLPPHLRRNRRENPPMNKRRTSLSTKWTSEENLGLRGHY
Starred values were filed as active, the others as inactive; u = inconclusive; x = not tested or not shown; + = active, no number. Sampled rows, rich in hits. Any-hit rate of the full collection: about 1.3%.

SMILES | MCL1 BIM primary | Bcl-xL primary | GLD-1 TGE inh | EBV gp42 inh | MEX-5 binding
COc1cc2c(cc1NC(=O)CN1C(=O)NC3(CCc4ccccc43)C1=O)oc1ccccc12 (stereo unspecified) | -6.6 | 1.1 | 9.0 | 61.7* | 3.0
Cc1cccc(Nc2nc(NCc3ccco3)nc(N3CCOCC3)n2)c1 | 2.2 | 4.3 | 8.9 | -12.0 | 1.5
Cc1nc2ccccc2n1/N=C/c1ccc([N+](=O)[O-])s1 | 6.7 | 32.3* | 8.2 | -19.6 | -75.5*
O=C(C1CCCCC1)N1CCc2[nH]c3ccc(F)cc3c2C1 | 0.3 | 2.7 | 2.5 | -3.1 | 0.5
O=C(Cn1cc(C(=O)C(F)(F)F)c2ccccc21)N1CCOCC1 | 11.6 | 6.9 | -9.6 | -22.3 | -2.1
COc1ccc2nc3ccccc3nc2c1NC(=O)c1ccc(Br)cc1 | 42.5* | 38.5* | -5.8 | 11.2 | u
CC(=O)Nc1ccc2ccccc2c1 | 0.1 | 0.1 | 3.3 | -0.2 | -2.9
CCOc1ccc(NCC(=O)N/N=C/C=C/c2ccccc2)cc1 | -2.1 | 1.4 | 6.2 | 8.6 | -0.2
O=C(CCc1nc2ccccc2c(=O)[nH]1)N1CCN(c2ccccc2Cl)CC1 | x | x | 7.7 | x | x
Cc1ccc(CNC(=O)CS(=O)(=O)c2cn(CC(=O)N3CCOCC3)c3ccccc23)cc1 | -5.6 | 2.7 | 0.8 | x | -2.3
CC[C@H](C)/C=C/C1=CC2=C(Cl)C(=O)[C@@]3(C)OC(=O)C(C(=O)[C@H](C)[C@@H](C)O)=C3C2=CO1 | 37.8 | 32.1* | 18.9 | x | -19.2
Cc1cc(C)nc(NN2C(=O)C=CC2=O)n1 | 7.8 | 8.6 | 2.1 | x | -28.7*
Cc1ccc(/C(O)=C/c2nc3cc(C)ccc3oc2=O)cc1 | -16.9 | -7.0 | -0.7 | -0.7 | -120.2*
CC(C)NCC(=O)Nc1c2c(nc3ccccc13)CCC2 | -3.5 | 1.0 | -3.1 | -11.7 | -0.6
CCN(CC)Cc1c(O)ccc2c1O/C(=C\C=C\c1ccccc1)C2=O | 19.3 | 27.3 | 12.0 | -12.1 | -7.2
Cc1ccc(C(=O)N/C(=C/c2ccco2)C(=O)Nc2cccc(C(=O)O)c2)cc1 | 11.4 | 16.1 | 18.8 | x | -1.2
COC(=O)c1cc(NC(=O)c2ccccc2)c(=O)oc1/C=C/Nc1ccc(Oc2ccccc2)cc1 | x | x | x | 185.9* | -8.9
Cc1cccc(C(=O)Nc2ccc(C(=O)Nc3ccc(O)cc3)cc2)c1 | 7.6 | 7.3 | -6.9 | x | 0.5
Nc1ccc(N(CCO)CCO)cc1 | 43.0* | 41.9* | 22.2 | -5.9 | -27.8*
Cc1ccc(NC(=O)CN(C)C(=O)Cc2c(Cl)cccc2Cl)cc1 | -19.6 | -4.1 | 0.0 | x | 0.7
CCCNC(=O)c1c(N)n(-c2ccc3c(c2)OCO3)c2nc3ccccc3nc12 | 4.9 | 8.7 | 10.3 | -18.1 | -1.5
CC1(OC(=O)c2ccc(Cl)nc2)C(=O)C=C2C=C(c3ccsc3)OC=C2C1=O (stereo unspecified) | 32.0 | 22.6 | 29.2 | x | -21.6
COc1cc(NC(=O)CN(c2ccc(C)cc2)S(=O)(=O)c2c(C)noc2C)cc(OC)c1 | -6.1 | 6.1 | -1.8 | x | 0.7
O=C(COC(=O)c1ccco1)NCCc1ccc(Cl)cc1 | 4.2 | 2.0 | -0.4 | x | x
COc1ccccc1C(=O)N/C(=C/c1ccco1)C(=O)Nc1cccc(C(=O)O)c1 | 29.2 | 30.7* | 13.6 | x | -5.9
SMILES | MCL1 BIM primary | Bcl-xL primary | GLD-1 TGE inh | EBV gp42 inh | MEX-5 binding
O=C(NCc1cccc(F)c1)c1cccc2c1C(=O)c1ccc(N3CCCC3)cc1S2(=O)=O | x | x | 55.1* | x | x
Cc1cccc(C)c1NC(=O)COC(=O)c1c2c(nc3ccccc13)/C(=C\c1ccc3c(c1)OCO3)CCC2 | + | 194.0* | 181.8* | 97.6* | x
Cc1cc(C(=O)C(C)OC(=O)c2ccc(NC(=O)CC#N)cc2)c(C)n1-c1ccc(OC(F)F)cc1 (stereo unspecified) | -21.6 | -6.9 | -16.0 | x | x
N=c1c(C(=O)NCc2ccc(F)cc2)cc2c(=O)n3ccccc3nc2n1Cc1cccnc1 | 39.3 | 41.2* | 2.9 | 28.2 | u
COc1ccccc1N1CCN(/N=C/c2cccc(Cl)c2)CC1 | -5.3 | 32.5* | 3.5 | x | 1.0
Nc1ccc(S(N)(=O)=O)cc1N | 38.1 | 32.9* | 1.2 | 13.8 | 0.8
N#Cc1c(N)nc2c3c(sc(=N)c2c1N)NC(=O)CC3c1ccccc1 (stereo unspecified) | 42.2* | 47.1* | 0.1 | -0.5 | -3.4
COCCn1nnnc1CN(Cc1cc2cc(OC)c(OC)cc2[nH]c1=O)C1CCCC1 | 41.2* | 33.8* | 22.6 | 7.3 | -2.7
O=C(Nc1ccccc1-c1ccccc1)c1ccccc1 | -1.4 | -2.6 | 3.8 | x | 0.5
O=C(c1ccccc1)c1ccc2c(c1)OCCCO2 | 8.6 | 2.7 | 2.8 | 67.7* | 0.4
CSc1ccc(C(=O)C2CCCN(C(=O)c3cccnc3SC)C2)cc1 (stereo unspecified) | -3.3 | 3.1 | -0.1 | -18.8 | 0.4
O=C(COC(=O)/C=C/c1cccc(Cl)c1)NC1CC1 | 3.2 | 3.5 | 8.3 | x | x
CN(C)CCCN1C(=O)c2cccc3c(Br)ccc(c23)C1=O | 38.9 | 35.1* | 22.4 | 77.3* | u
Nc1c(C(=O)NCCc2ccc(Cl)cc2)sc2ccc(S(=O)(=O)N3CCCCC3)cc12 | 9.4 | 1.5 | -5.8 | -3.7 | -2.7
Cc1c(NC(=O)C(C)Oc2ccc(Br)cc2)c(=O)n(-c2ccccc2)n1C (stereo unspecified) | x | x | -5.8 | x | x
CN1C=C/C(=C\c2cc[n+](C)c3ccccc23)c2ccccc21 | x | x | x | -10.7 | -66.9*
CC(OC(=O)c1c2c(nc3ccccc13)/C(=C\c1ccc3c(c1)OCO3)CCC2)C(=O)Nc1ccc(S(N)(=O)=O)cc1 (stereo unspecified) | x | x | x | 149.3* | x
Cc1cc[n+](-c2[nH]c(=O)sc2/C=N/N=C(\[O-])c2ccccc2)cc1 | 34.9 | 26.0 | 24.6 | 24.5 | -9.8
Cc1cc[n+](-c2[nH]c(=O)sc2/C=N/N=C(\[O-])c2ccncc2)cc1 | 49.3* | 38.1* | 19.8 | x | -23.2
Cc1c(N=C2N=C(NC(=O)c3cccs3)c3ccccc32)c(=O)n(-c2ccccc2)n1C | -37.5 | -30.1 | -23.6 | 124.5* | -15.9
O=C(Nc1ccc(S(=O)(=O)Nc2nccs2)cc1)c1ccc(N2C(=O)c3ccccc3C2=O)cc1 | -117.2 | -57.8 | -44.2 | -69.3 | -29.1*
COc1cc(NC(=O)c2ccccc2Cl)c2ncccc2c1 | 5.5 | 7.5 | 5.4 | x | 1.9
CCOc1cc2[nH]c(=S)n(CCOC)c(=O)c2cc1OCC | 0.0 | 1.6 | 0.5 | -7.6 | -1.0
COc1ccc(/C=C2\OC(=S)N(C)C2=O)cc1 | 5.0 | 4.3 | 1.3 | 2.5 | 0.8
Nc1c(S(=O)(=O)O)cc(NC(=O)c2ccccc2)c2c1C(=O)c1ccccc1C2=O | 108.9* | 72.0* | 68.2* | x | -0.9
S=C1CCSc2ccc(Cl)cc2N1 | x | x | x | -18.5 | 0.2
Cc1coc(NC(=O)CSc2nc(-c3ccc(Cl)cc3)cc(C(F)(F)F)c2C#N)n1 | 39.9* | 45.1* | 6.3 | -35.4 | -4.5
